Only some compounds are listed: those with a hit (about 27% of all), similar ones and a draw of the others.
CYP2C19 inhib: human CYP2C19 inhibition | P33261 | CYP2C19 Supersomes, luciferin-H EGE luminescence, 30 min | 96,000 compounds, 21% hits | inhibition, % at 5 µM;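 active = CYP2C19 inhibition above a set limit at 5 µM in the primary screen, cut at about 50% in these data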;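 note: plate controls were negative control wells for no effect and 2.5 mM tranylcypromine positive control for full effect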
Target sequence (P33261 whole entry, looked up): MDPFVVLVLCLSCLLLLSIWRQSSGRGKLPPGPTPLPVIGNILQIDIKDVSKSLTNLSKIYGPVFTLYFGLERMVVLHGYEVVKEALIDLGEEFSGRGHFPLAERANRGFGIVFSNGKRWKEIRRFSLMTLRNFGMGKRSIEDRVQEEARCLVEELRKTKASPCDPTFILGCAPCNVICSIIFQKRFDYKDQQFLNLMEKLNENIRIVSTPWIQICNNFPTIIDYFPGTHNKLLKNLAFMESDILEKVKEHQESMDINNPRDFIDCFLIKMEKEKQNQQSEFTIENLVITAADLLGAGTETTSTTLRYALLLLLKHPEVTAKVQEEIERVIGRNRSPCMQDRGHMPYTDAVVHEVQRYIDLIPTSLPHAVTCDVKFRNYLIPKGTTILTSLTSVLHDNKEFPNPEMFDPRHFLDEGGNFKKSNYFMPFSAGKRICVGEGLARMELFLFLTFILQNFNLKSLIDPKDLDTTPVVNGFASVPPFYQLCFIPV
sEH inh: inhibitors of human soluble epoxide hydrolase; P34913; recombinant human sEH enzymatic activity assay; inhibition, % at 2 µM; 91,000 compounds, 0.34% hits; AID 707; in the data active = inhibition above about 80%
sEH activator: activators of human soluble epoxide hydrolase; activation, % at 2 µM; P34913; 91,000 compounds, 0.04% hits; purified human sEH enzymatic activity, activator screen; in the data active = activation above about 37%
CYP2C19 act: activators of human cytochrome P450 2C19; activation factor at 5 µM; recombinant CYP2C19, luciferin-H EGE luminescence; stronger effect = higher value; 0 = fully inhibited enzyme, 1 = untreated enzyme; AID 1025; P33261; 96,000 tested, under 10 active;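 active = activation factor of at least 2 at 5 µM in the primary screen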;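 note: 0 = wells with 2.5 mM tranylcypromine and 1 = vehicle-only wells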
CYP2C9 inh: human CYP2C9 inhibition. CYP2C9 Supersomes, luciferin-H conversion, luminescence. inhibition, % at 5 µM. 96,000 compounds, 20% hits. AID 777;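 active = blocking of liver enzyme CYP2C9 beyond about 50% at 5 µM, limit read from the data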
CYP2C9 activ: CYP2C9 (human) activation; recombinant CYP2C9, luciferin-H conversion, luminescence; stronger effect = higher value; factor 1 = untreated enzyme, 0 = blocked; 96,000 compounds, 1.4% hits; activation factor at 5 µM; P11712; AID 1024;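 active = activation factor of 2 or more for CYP2C9 at a 5 µM dose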;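 note: 0 = sulfaphenazole-blocked wells and 1 = vehicle-only wells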
The depositor's hits bear a star; x = not tested or not shown.

SMILES | CYP2C19 inhib | sEH inh | sEH activator | CYP2C19 act | CYP2C9 inh | CYP2C9 activ
CCOC(=O)C1=C(N)Oc2cc(C)[nH]c(=O)c2C1c1ccncc1 (stereo unspecified) | 75* | -2 | 2 | 0.3 | 74* | 0.3
CCOC(=O)C1CCCN(C(=O)Nc2ccccc2)C1 (stereo unspecified) | 43 | 10 | -10 | 0.6 | 6 | 0.9
Cc1ccc(NCc2nnc(SCC(=O)c3ccccc3)n2Cc2ccco2)c(C)c1 | 84* | -5 | 6 | 0.2 | 81* | 0.2
Cn1c2c(c(=O)n(C)c1=O)CN(CC1CCCO1)CN2 (stereo unspecified) | -18 | 10 | -9 | 1.2 | -17 | 1.2
CC(=O)c1cn(CC(=O)NCc2cccnc2)c2ccccc12 | 77* | -3 | 3 | 0.2 | 83* | 0.2
CC(=O)c1cnc(Nc2nc(C)c3cccc(C)c3n2)nc1C | -1 | x | x | 1 | 3 | 1
O=c1oc2c(CN3CCOCC3)c(O)ccc2c2c1CCCC2 | 4 | x | x | 1 | -104 | 2*
O=C(Cc1cccc2ccccc12)Nc1ccc(-c2cc3ccccc3oc2=O)cc1 | -2 | -6 | 8 | 1 | 37 | 0.6
C=CCNC(=O)CSc1nc2cc(C(=O)OCC)ccc2n1CC | 96* | 2 | -2 | 0 | 75* | 0.3
O=c1[nH]c2c(c3c1CCCC3)CCCC2 | 4 | 15 | -16 | 1 | -5 | 1.1
Cn1c(=O)oc2cc(S(=O)(=O)NCCC(=O)NCCc3ccc(Cl)cc3)ccc21 | 50 | x | x | 0.5 | 22 | 0.8
CCn1c(=O)c(C(=O)CN2CCCc3ccccc32)c(N)n(Cc2ccccc2)c1=O | 81* | x | x | 0.2 | 93* | 0.1
CC(=O)Nc1cc(C(=O)N2CCN(C)CC2)ccc1Sc1ccc(C)cc1 | 39 | 10 | -8 | 0.6 | 5 | 0.9
CCN(CC)CCNc1ncnc2c1sc1nc(N3CCOCC3)c3c(c12)CC(C)(C)SC3 | 22 | -3 | 6 | 0.8 | 23 | 0.8
CCOc1ccc2nc(NC(=O)C(CC)Sc3nc(C)cc(=O)[nH]3)sc2c1 (stereo unspecified) | 18 | -5 | 4 | 0.8 | 68* | 0.3
Cc1ccc(-n2nnnc2-c2cnc(-c3cccnc3)nc2C(F)(F)F)cc1 | 48 | 13 | -12 | 0.5 | 60* | 0.4
O=C(CSc1n[nH]c(-c2cccs2)n1)N1CCN(S(=O)(=O)c2ccccc2)CC1 | 32 | 9 | -7 | 0.7 | 51* | 0.5
O=C(CCCN1C(=O)C2CCCCN2C1=O)N1CCN(c2ccc([N+](=O)[O-])cc2)CC1 (stereo unspecified) | -2 | -14 | 17 | 1 | 0 | 1
CCS(=O)(=O)C(=C1NCCO1)S(=O)(=O)CC | -9 | 6 | -5 | 1.1 | -14 | 1.1
CCOc1ccc(N(CC(=O)NC2CCCCC2)C(=O)CNC(=O)c2ccco2)cc1 | x | 14 | -13 | x | x | x
O=C(CCCOc1ccccc1)Nc1nnc(C2CCCO2)s1 (stereo unspecified) | 64* | x | x | 0.4 | 56* | 0.4
COc1ccc(C2C(Oc3ccccc3C)C(=O)N2Cc2ccc(F)cc2)cc1OC (stereo unspecified) | 90* | 6 | -6 | 0.1 | 76* | 0.2
COc1cc(NC(=O)C2CCCN(S(=O)(=O)c3cccc4nsnc34)C2)cc(OC)c1 (stereo unspecified) | 29 | 8 | -7 | 0.7 | 63* | 0.4
O=C(CSc1ccccn1)N1CCN(c2ccccc2)CC1 | 99* | 5 | 0 | 0 | 45 | 0.6
CCN(CC)S(=O)(=O)c1ccc2oc(SCC3CN=C(c4ccc(OC)cc4)S3)nc2c1 (stereo unspecified) | 47 | -9 | 13 | 0.5 | 79* | 0.2
SMILES | CYP2C19 inhib | sEH inh | sEH activator | CYP2C19 act | CYP2C9 inh | CYP2C9 activ
NS(=O)(=O)c1ccc(Nc2nc(-c3ccc(O)cc3O)cs2)cc1 | 79* | 34 | -36 | 0.2 | 68* | 0.3
COc1ccc(Cn2c(SC)nc3ccccc32)cc1[N+](=O)[O-] | 22 | 8 | -6 | 0.8 | 28 | 0.7
CCOC(=O)N1CCN(C(=O)CSCc2nc(-c3ccccc3F)oc2C)CC1 | 38 | 2 | 0 | 0.6 | 32 | 0.7
Clc1cc(NCc2cccs2)ccc1N1CCOCC1 | 94* | -3 | 1 | 0.1 | 81* | 0.2
CCOC(=O)c1cc(C)n(Cc2ccc(OCC)c(OC)c2)c1C | 15 | -7 | 9 | 0.8 | 59* | 0.4
CC(=O)c1c(C)nc(-c2ccc(Cl)cc2)nc1NC(=O)C(C)C | 62* | -11 | 9 | 0.4 | 94* | 0.1
Cc1ccc(C(=O)COC(=O)CNC(=O)C(c2ccccc2)c2ccccc2)cc1[N+](=O)[O-] | 30 | -13 | 14 | 0.7 | -20 | 1.2
CCCCN(CC)C(=O)c1cccc(Cl)c1 | 71* | 13 | -10 | 0.3 | 18 | 0.8
COc1ccc(-c2nn(-c3ccccc3)cc2/C=N/N2C(=O)CSC2=S)cc1 | 8 | -1 | 0 | 0.9 | 30 | 0.7
O=C(Sc1nnc(-c2ccccc2)o1)N1c2ccccc2Sc2ccccc21 | x | 3 | 0 | x | x | x
CCOc1ccccc1C(=O)N1c2ccccc2Sc2ccccc21 | 87* | 0 | 2 | 0.1 | 98* | 0
CCCNc1cc(C)oc(=O)c1C(=O)CCC | 25 | -19 | 12 | 0.8 | -100 | 2*
N#Cc1nc(-c2ccc(Cl)cc2)oc1N1CCCCC1 | 17 | 3 | -4 | 0.8 | 31 | 0.7
O=C(O)C1CC=CCC1C(=O)Nc1cccc(C(=O)N2CCCCC2)c1 (stereo unspecified) | -20 | -5 | 8 | 1.2 | -27 | 1.3
Cc1ccc(C(=O)COC(=O)CCC(=O)NC2CCCCC2)cc1C | 13 | 9 | -9 | 0.9 | 19 | 0.8
COC(=O)CSc1nnc(CNC(=O)Cc2ccccc2)n1C | -14 | 4 | -6 | 1.1 | -13 | 1.1
NC(=O)CN1CCOCCOCCN(CC(N)=O)CCOCC1 | -27 | -5 | 7 | 1.3 | 55* | 0.4
CCOc1ccccc1NS(=O)(=O)c1cccs1 | 78* | 6 | -1 | 0.2 | -161 | 2.6*
CCS(=O)(=O)N1CCC(C(=O)NCc2cccc(OC)c2)CC1 | -4 | x | x | 1 | -1 | 1
Fc1cccc(NC(=S)Nc2ccc(Br)cc2)c1 | 82* | 3 | -5 | 0.2 | 58* | 0.4
Cn1c(SCC(=O)NCc2ccc3c(c2)OCO3)nnc1-c1cc2ccccc2cc1O | x | 7 | -6 | x | x | x
O=C(NCCOC(=O)c1ccc(Cl)c(S(=O)(=O)N2CCCCC2)c1)c1ccncc1 | 89* | -15 | 12 | 0.1 | 91* | 0.1
CC(Nc1ccc(Cl)cc1)c1cc(Cl)ccc1O (stereo unspecified) | x | 4 | -2 | x | x | x
CCCC1CC(C)(c2csc(Nc3ccc(OCC)cc3)n2)OC1=O (stereo unspecified) | x | 0 | 5 | x | x | x
COc1cccc(NC(=O)c2ccncc2)c1 | 36 | 1 | 0 | 0.6 | 3 | 1
N#CC1=C(SCC(=O)Nc2nccs2)NC(=O)CC1c1ccccc1 (stereo unspecified) | 58* | 5 | -7 | 0.4 | 87* | 0.1
CCN(CC)CCNC1=CC(=O)OC12CCCCC2 | x | -9 | 12 | x | x | x
Cc1ccc(S(=O)(=O)N2CCOCC2)cc1C(=O)OCC(=O)Nc1ccc2c(c1)OCO2 | 41 | 30 | -29 | 0.6 | 53* | 0.5

Screens from PubChem.
